Compounds with a hit are over-represented: about 7.9% of the library has one in this group of screens.
SW480 rerep: induces DNA re-replication in SW480 colon adenocarcinoma cells. SW480 DNA re-replication, Hoechst DNA content imaging, 48 h. Potency, µM (highest dose often 46.1 µM), for inactives: at the top dose re-replication activation, usual class: activators. 340,000 tested, 1.8% active; note: % of control where 0% means no effect; nearly all actives have a fitted effect of over 55% in size
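Quantitative HTS format with DMSO vehicle controls; 48 hr drug incubation at 37 C, then 40 min Hoechst staining and scanning imager measurement at 405 nm excitation.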
HT1080NT lethal: kills 2HG-producing HT-1080-NT fibrosarcoma cells. HT-1080-NT fibrosarcoma viability, CellTiter-Glo ATP luminescence, 48 h. Potency, µM (series often up to 46.1 µM), for inactives: at the top dose activity, negative = less viability, most hits filed as cytotoxic. 360,000 tested, 1.6% active;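 note: NT is the 2HG producing partner of a matched IDH1 knockdown line; 0% = DMSO-treated cells and -100% = media-only wells without cells; nearly all actives have a fitted effect of over 55% in size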
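Viability of the 2HG-overproducing fibrosarcoma line after 48 hours of compound exposure at 37 degrees C was determined by luminescence with CellTiter-Glo, and concentration-effect curves were then fitted and categorized.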
MCF10A rerep: induces DNA re-replication in MCF 10a normal breast cells; 350,000 tested, 2.9% active; MCF 10A DNA re-replication, Hoechst nuclear intensity, 48 h; Potency, µM (highest dose often 46.1 µM), for the others: at the top dose activity, positive = re-replication, hits mostly activators; AID 624296; note: % of control where 0% means no effect; nearly all actives have a fitted effect of over 50% in size
KB-3-1 cytotox: KB-3-1 parental cell cytotoxicity; AID 1347075; Potency, µM (doses to about 46.1 µM), most hits filed as cytotoxic; 400,000 tested, 1.4% active; KB-3-1 viability, CellTiter-Glo ATP luminescence, 72 h; note: % is set by controls: 0 for no effect and ±100 for the full control effect; nearly all actives have a fitted effect of over 60% in size
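Parental KB-3-1 viability, qHTS format: 72 h compound exposure, 37 °C; CellTiter-Glo; media-only wells and DMSO plates as controls; concentration-effect fits on corrected data.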
HT1080 IDH1KD tx: HT-1080 IDH1 knockdown cell toxicity (counter line); HT-1080 IDH1 knockdown viability, ATP luminescence, 48 h; Potency, µM (highest dose often 46.1 µM), inactives show top-dose activity, negative = toxicity, usual class: cytotoxic; 360,000 tested, 2% active;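 note: 0% = DMSO wells and -100% = cell-free medium wells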
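Assay cells: HT-1080 with IDH1 knockdown, 750 per well, RPMI/5% FBS. Exposure: 48 h at 37 °C following 2 h pre-incubation. Read: CellTiter-Glo luminescence; fitted concentration-response, curve class assigned.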
KB-V1 MDR tox: KB-V1 MDR subline cytotoxicity. KB-V1 MDR cells viability, CellTiter-Glo, 72 h. Potency, µM (doses to about 46.1 µM), usual class: cytotoxic. 400,000 tested, 3.4% active. AID 1347076; note: % is set by controls: 0 for no effect and ±100 for the full control effect; nearly all actives have a fitted effect of over 60% in size
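Readout: CellTiter-Glo luminescence, 10 min after addition. Cells: KB-V1 MDR subline, 72 h at 37 degrees C with compound. Analysis: corrected, normalized data fitted to concentration-effect curves.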
* hit, by the source's call; i = inactive; ? = inconclusive; / = no result given; ! = repeats disagree; [ ] = another dose, or the depositor's remark. Calls come from the whole dose curve; as a rule, active = well fitted curve in the direction sought with a large enough effect; inconclusive = small, poorly fitted or top-dose-only effect, or another doubt; inactive = no such curve, though single readings can be large; an effect the other way counts as inactive or inconclusive. Potency is the fitted concentration of half-maximal effect.

SMILES	SW480 rerep	HT1080NT lethal	MCF10A rerep	KB-3-1 cytotox	HT1080 IDH1KD tx	KB-V1 MDR tox
O=C1c2ccccc2-c2cccc3cccc1c23	-8%	17%	8%	i	1%	i
CN1CCCC1c1cccnc1 (stereo unspecified)	-1%	8%	-1%	i	6%	i
COc1cc(OC)cc(C(=O)Nc2ccc(Cl)cc2C(=O)c2ccccc2Cl)c1	/	/	/	i	/	i
CC(=NCc1ccc(F)cc1)c1c(O)n(C)c(=O)n(C)c1=O	-15%	0%	?	5.8µM*	?	?
CCS(=O)(=O)C(C)(C)S(=O)(=O)CC	-1%	/	12%	/	/	/
CCC1(C)Cc2ccccc2-c2c1c(=O)n(Cc1ccccc1)c1nnnn21 (stereo unspecified)	-3%	-13%	?	i	-2%	i
O=C(Nc1ccc2c(c1)OCCO2)c1cccn(Cc2cccc([N+](=O)[O-])c2)c1=O	/	/	/	i	/	i
COc1cc2c(cc1O)C[C@H]1c3c(cc(O)c(OC)c3-2)CCN1C	-12%	22%	?	i	2%	i
CCOC(=O)CN1C(=O)N[C@@H](c2cccc(C(F)(F)F)c2)C(C(C)=O)=C1C	-9%	5%	?	i	1%	i
CC1CCCC(C)N1/N=C/c1c[nH]c2ccc(Br)cc12 (stereo unspecified)	?	21µM*	?	?	?	i
CC(=O)OCC12CC(OC(=O)CC(C)C)C(C)=CC1OC1C(O)C(OC(C)=O)C2(C)C12CO2 (stereo unspecified)	?	0.26µM*	?	0.0092µM*	/	?
CCOC(=O)[C@]12Cc3cc(Cl)ccc3[C@H]1N(C(C)C)C(=O)c1ccccc12	/	4.6µM*	/	2.6µM*	3.3µM*	5.2µM*
CC(=O)OC1CC(OC2C(O)CC(OC3C(O)CC(OC4CCC5(C)C(CCC6C5CCC5(C)C(C7=CC(=O)OC7)C(O)CC65O)C4)OC3C)OC2C)OC(C)C1OC1OC(CO)C(O)C(O)C1O (stereo unspecified)	1.2µM*	0.65µM*	?	1.2µM*	1.3µM*	?
CCc1ccc(N2NC(=O)/C(=C/C=C/c3ccco3)C2=O)cc1	17%	7%	21µM*	i	5%	i
O=C(O)c1ccc(N=Cc2c(O)[nH]c(=O)[nH]c2=O)cc1	2%	19%	-1%	i	15%	?
O=C(c1ccc2c(c1)OCO2)N1CCC2(CC1)OCCO2	-11%	4%	-1%	i	12%	i
Oc1cc(Cl)c(Cl)cc1Cl	-4%	/	2%	/	/	/
Cn1c(CN2CCCCC2)nc2cc(NC(=O)c3cccc(Br)c3)ccc21	17%	?	?	18µM*!	?	?
COC(=O)[C@@]1(C)CC[C@]2(C)CC[C@@]3(C)C(=CC(=O)C4[C@@]5(C)CC[C@H](O)C(C)(C)[C@@H]5CC[C@]43C)[C@H]2C1 (stereo partly specified)	-72%	12%	2%	i	6%	?
CCCCCN1C(=O)c2cc(OC)ccc2[C@@]2(C(=O)OCC)Cc3cc(Cl)ccc3[C@@H]12	/	2.9µM*	/	0.65µM*	4.1µM*	1.6µM*
CCOC(=O)[C@]12Cc3cc(OC)ccc3[C@H]1N(Cc1ccccc1)C(=O)c1cc(OC)ccc12	/	-20%	/	?	-26%	i
CC(=O)O/C(=C1\CC2C3CC=C4CC(OC(C)=O)CCC4(C)C3CCC2(C)C1=O)C(F)(F)F (stereo unspecified)	-2%	1%	?	?	-6%	10µM*
CC(C)[C@H]1CC2C3CC=C4C[C@@H](O)CC[C@]4(C)C3CC[C@]2(C)[C@H]1O (stereo partly specified)	?	1%	18µM*	i	-1%	i
Cc1nc2cc(-c3ccc(Cl)cc3)nn2c(C)c1CCC(=O)N1CCC2(CC1)OCCO2	-4%	-4%	14%	i	11%	18µM*
C[C@@H](Cc1ccccc1)NCCC(c1ccccc1)c1ccccc1	11%[20.6 µM]	/	7%[20.6 µM]	/	/	/

Screening results: PubChem, National Center for Advancing Translational Sciences (NCATS)
